# Records with an inconclusive call do not appear. The source made the active and inactive calls. How the source made its calls, unless noted: active means hit-call score of the fitted dose curve at least 0.9, where 1 is the maximum; inconclusive means response in the unintended direction; inactive means score below 0.9.
# Experiments:
# [1] = ATG_TCF_b_cat_CIS: Attagene CIS-FACTORIAL HepG2 Assay for human T-Cell-Factor with beta-catenin (TCF/b-cat) (AID 2282965; active means hit-call score of the fitted dose curve at least 0.9, where 1 is the maximum; inactive means score below 0.9); details: HepG2 TCF/beta-catenin cis-reporter transcription, actives raise or lower the signal
# In short: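 In this cis-format system, transfected HepG2 cells report endogenous transcription factor activity. Readout after 24 h exposure is reporter transcript abundance from RT-PCR and capillary electrophoresis, analysed for gain or loss of signal versus DMSO.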
# [2] = ATG_TAL_CIS: Attagene CIS-FACTORIAL HepG2 Assay for human TAL Basal Promoter (AID 2282966; active means hit-call score of the fitted dose curve at least 0.9, where 1 is the maximum; inactive means score below 0.9;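 further: background control endpoint measuring basal TAL promoter reporter mRNA not a specific factor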); details: HepG2 Attagene cis-factorial TAL promoter reporter; actives raise or lower the signal
# In short: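 In this cell-based multiplex, HepG2 liver cells bearing cis-promoter reporter constructs are dosed for 24 hours. Total RNA is reverse-transcribed and amplified, labelled fragments are sized by capillary electrophoresis, and signal changes are fitted bidirectionally versus DMSO.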
# [3] = ATG_TGFb_CIS: Attagene CIS-FACTORIAL HepG2 Assay for human Transforming Growth Factor (TGF) (AID 2282967; active means hit-call score of the fitted dose curve at least 0.9, where 1 is the maximum; inactive means score below 0.9); details: HepG2 Attagene CIS TGFb reporter, mRNA transcription; actives raise or lower the signal
# In short: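 HepG2 cells transiently transfected with cis-promoter-driven multiple reporter units measure endogenous TF activity; reporter mRNA quantified at 24 h by RT-PCR, FAM labeling, HpaI digestion and capillary electrophoresis. Bidirectional fit vs DMSO.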
# [4] = ATG_VDRE_CIS: Attagene CIS-FACTORIAL HepG2 Assay for human Vitamin D Receptor Element (VDRE) (AID 2282968; active means hit-call score of the fitted dose curve at least 0.9, where 1 is the maximum; inactive means score below 0.9); details: HepG2 VDRE cis-reporter transcription, actives raise or lower the signal
# In short: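 HepG2 cells transiently transfected with cis-element reporter units, dosed 24 h; reporter mRNA measured by RT-PCR, 6-FAM labeling, HpaI digestion and capillary electrophoresis. Activity fitted bidirectionally against DMSO baseline.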
# [5] = biological target: X-box-binding protein 1 (Homo sapiens) (UniProt P17861); assay: ATG_Xbp1_CIS: Attagene CIS-FACTORIAL HepG2 Assay for human X-box Binding Protein 1 (XBP1) (AID 2282972; active means hit-call score of the fitted dose curve at least 0.9, where 1 is the maximum; inactive means score below 0.9); details: HepG2 XBP1 cis-element reporter, Attagene multiplex; actives raise or lower the signal
# In short: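 HepG2 cells transiently transfected with cis-regulated multiple reporter transcription units; endogenous transcription factor activity measured 24 hours after chemical dosing. Reporter mRNA quantified by RT-PCR, 6-FAM primer extension, HpaI digestion and capillary electrophoresis; bidirectional fitting versus DMSO.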
# [6] = biological target: Glucocorticoid receptor (Homo sapiens) (UniProt P04150); assay: ATG_GR_TRANS: Attagene TRANS-FACTORIAL HepG2 Assay for human Glucocorticoid Receptor (GR) (AID 2282978); details: HepG2 Attagene TRANS GR reporter, mRNA transcription;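 further: activators score as hits since higher reporter transcript over DMSO is fitted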
# In short: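 After 24 h incubation with test chemical, transfected HepG2 cells were lysed for RNA; reporter cDNA was amplified, FAM-labelled, HpaI-digested and sized on a capillary analyser. Signal gain relative to DMSO was scored.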
# [7] = ATG_M_06_TRANS: Attagene TRANS-FACTORIAL HepG2 Assay for M06 Transcription Factor (Internal Marker) (AID 2282983); details: HepG2 Attagene TRANS M06 internal marker reporter
# In short: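 After a 24 h chemical treatment of transfected HepG2, RNA underwent DNase I treatment, reverse transcription and reporter-specific PCR; labelled, HpaI-digested products were sized by capillary electrophoresis. Signal increase relative to DMSO defined activity.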
# [8] = ATG_M_32_TRANS: Attagene TRANS-FACTORIAL HepG2 Assay for M32 Transcription Factor (Internal Marker) (AID 2282984); details: HepG2 Attagene TRANS M32 internal marker reporter;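 further: transcript level of a background control reporter unit measured by RT-PCR and capillary electrophoresis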
# In short: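 HepG2 cells transiently transfected with multiple GAL4-UAS reporter transcription units, dosed for 24 hours; reporter mRNA quantified by RT-PCR, 6-FAM primer extension, HpaI digestion and capillary electrophoresis. Gain-of-signal fitted versus DMSO baseline; internal background-control marker.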
# [9] = biological target: Nuclear receptor subfamily 4 group A member 2 (Homo sapiens) (UniProt P43354); assay: ATG_NURR1_TRANS: Attagene TRANS-FACTORIAL HepG2 Assay for human Nuclear Receptor Related Protein 1 (NURR1) (AID 2282985); details: HepG2 Attagene TRANS reporter, mRNA readout
# In short: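 HepG2 cells transiently transfected with GAL4-UAS reporter units and chimeric NR-Gal4 constructs; chemical exposure 24 h. Reporter mRNA quantified by RT-PCR, fluorescent labelling and capillary electrophoresis; gain of signal fitted relative to DMSO baseline.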
# [10] = biological target: Estrogen receptor (Homo sapiens) (UniProt P03372); assay: ATG_ERa_TRANS: Attagene TRANS-FACTORIAL HepG2 Assay for human Estrogen Receptor alpha (ERa) (AID 2282970); details: HepG2 Attagene TRANS ERa GAL4 reporter, mRNA
# In short: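 After 24 h of compound treatment, RNA from HepG2 cells bearing transfected GAL4-UAS reporter constructs is converted to cDNA, amplified and fluorescently labelled. Capillary electrophoresis resolves the ERa-linked reporter; DMSO serves as negative control.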
# [11] = ATG_GAL4_TRANS: Attagene TRANS-FACTORIAL HepG2 Assay for GAL4 (Internal Marker) (AID 2282976); details: HepG2 Attagene TRANS GAL4 internal marker reporter
# In short: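 RT-PCR/capillary electrophoresis readout of reporter mRNA. HepG2, transient MRTU transfection (GAL4-UAS reporters), 24 h compound exposure. Background-control endpoint, positive direction vs DMSO baseline.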
# [12] = biological target: Estrogen-related receptor gamma (Homo sapiens) (UniProt P62508); assay: ATG_ERRg_TRANS: Attagene TRANS-FACTORIAL HepG2 Assay for human Estrogen-Related Receptor gamma (ERRg) (AID 2282977); details: HepG2 Attagene TRANS reporter, ERRg transactivation;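 further: hits increase reporter signal over DMSO so potencies reflect activators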
# In short: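 Transient HepG2 transfectants, 24 h compound exposure, GAL4-UAS reporter mRNA by RT-PCR/6-FAM labelling/capillary electrophoresis; positive direction vs DMSO.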
# [13] = biological target: Bile acid receptor (Homo sapiens) (UniProt Q96RI1); assay: ATG_FXR_TRANS: Attagene TRANS-FACTORIAL HepG2 Assay for Farnesoid X Receptor (FXR) (AID 2282979); details: HepG2 Attagene TRANS FXR-GAL4 reporter transcription;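 further: hits raise reporter mRNA above DMSO so AC50 marks FXR activation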
# In short: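 Read-out: fluorescent reporter transcripts quantified by capillary electrophoresis after RT-PCR of total RNA. Source cells were HepG2 transiently carrying chimeric NR-GAL4 plus GAL4-UAS reporter units, dosed 24 h. Activity fitted upward relative to DMSO baseline.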
# [14] = biological target: Hepatocyte nuclear factor 4-alpha (Homo sapiens) (UniProt P41235); assay: ATG_HNF4a_TRANS: Attagene TRANS-FACTORIAL HepG2 Assay for human Hepatocyte Nuclear Factor 4 alpha (HNF4a) (AID 2282982); details: HepG2 HNF4a transactivation reporter, mRNA readout
# In short: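 HepG2 cells transiently transfected with multiplexed GAL4-UAS reporter units responsive to chimeric NR-GAL4 proteins; compound exposure 24 h. Reporter mRNA quantified by RT-PCR, 6-FAM labelling, HpaI digestion and capillary electrophoresis; gain of signal versus DMSO baseline.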
# [15] = ATG_M_19_TRANS: Attagene TRANS-FACTORIAL HepG2 Assay for M19 Transcription Factor (Internal Marker) (AID 2282974); details: HepG2 Attagene TRANS-FACTORIAL M19 internal marker reporter
# In short: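 Transfected HepG2 (GAL4-UAS MRTUs), 24 h compound, TriZol RNA, DNase-treated RT, reporter PCR, FAM label, HpaI digest, CE fluorescence; gain vs DMSO.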
# [16] = biological target: Oxysterols receptor LXR-alpha (Homo sapiens) (UniProt Q13133); assay: ATG_LXRa_TRANS: Attagene TRANS-FACTORIAL HepG2 Assay for human Liver X Receptor alpha (LXRa) (AID 2282980); details: HepG2 Attagene TRANS reporter, LXRa transactivation
# In short: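 Read-out: reporter transcript levels by RT-PCR plus capillary electrophoresis, fluorescence intensity. Transiently transfected HepG2, exogenous NR-GAL4 chimera, GAL4-UAS reporters; 24 h compound exposure. Activity = increase over DMSO negative control.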
# [17] = biological target: Steroid hormone receptor ERR1 (Homo sapiens) (UniProt P11474); assay: ATG_ERRa_TRANS: Attagene TRANS-FACTORIAL HepG2 Assay for human Estrogen-Related Receptor alpha (ERRa) (AID 2282971); details: HepG2 Attagene TRANS reporter, ERRa transactivation
# In short: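 Transfected HepG2, 24 h dosing, ERRa-Gal4 chimera driving GAL4-UAS reporter. Readout: reporter mRNA via RT-PCR plus capillary electrophoresis (fluorescence). Positive direction vs DMSO control.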
# [18] = biological target: Oxysterols receptor LXR-beta (Homo sapiens) (UniProt P55055); assay: ATG_LXRb_TRANS: Attagene TRANS-FACTORIAL HepG2 Assay for human Liver X Receptor beta (LXRb) (AID 2282981); details: HepG2 Attagene TRANS GAL4-LXRb reporter, mRNA
# In short: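 HepG2 cells transiently transfected with multiple reporter transcription units carrying chimeric NR-Gal4 proteins acting on GAL4-UAS reporters; compound exposure 24 h. Reporter mRNA quantified by RT-PCR, 6-FAM labelling, HpaI digestion and capillary electrophoresis; gain of signal versus DMSO.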
# [19] = biological target: Nuclear receptor subfamily 1 group I member 3 (Homo sapiens) (UniProt Q14994); assay: ATG_CAR_TRANS: Attagene TRANS-FACTORIAL HepG2 Assay for human Constitutive Androstane Receptor (CAR) (AID 2282969); details: HepG2 Attagene TRANS-FACTORIAL CAR reporter;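 further: activators raise reporter mRNA above DMSO so AC50 marks induction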
# In short: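 HepG2 cells transiently transfected with multiplexed GAL4-UAS reporter units expressing chimeric NR-Gal4 proteins; compound exposure 24 h. Reporter mRNA measured by RT-PCR, 6-FAM labelling, HpaI digestion and capillary electrophoresis; gain-of-signal fitted against DMSO baseline.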
# [20] = biological target: Androgen receptor (Homo sapiens) (UniProt P10275); assay: ATG_AR_TRANS: Attagene TRANS-FACTORIAL HepG2 Assay for human Androgen Receptor (AR) (AID 2282973); details: HepG2 Attagene TRANS-FACTORIAL AR reporter transcription
# In short: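 Readout is reporter transcript abundance, quantified by fluorescent RT-PCR products separated on capillary electrophoresis. Human HepG2 liver cells carried transiently transfected NR-Gal4 chimera plus GAL4-UAS reporter constructs and were dosed for 24 h; activity scored upward versus DMSO.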
# Sequence of Estrogen-related receptor gamma (Homo sapiens) (P62508 whole entry, looked up, the tested form may be a part): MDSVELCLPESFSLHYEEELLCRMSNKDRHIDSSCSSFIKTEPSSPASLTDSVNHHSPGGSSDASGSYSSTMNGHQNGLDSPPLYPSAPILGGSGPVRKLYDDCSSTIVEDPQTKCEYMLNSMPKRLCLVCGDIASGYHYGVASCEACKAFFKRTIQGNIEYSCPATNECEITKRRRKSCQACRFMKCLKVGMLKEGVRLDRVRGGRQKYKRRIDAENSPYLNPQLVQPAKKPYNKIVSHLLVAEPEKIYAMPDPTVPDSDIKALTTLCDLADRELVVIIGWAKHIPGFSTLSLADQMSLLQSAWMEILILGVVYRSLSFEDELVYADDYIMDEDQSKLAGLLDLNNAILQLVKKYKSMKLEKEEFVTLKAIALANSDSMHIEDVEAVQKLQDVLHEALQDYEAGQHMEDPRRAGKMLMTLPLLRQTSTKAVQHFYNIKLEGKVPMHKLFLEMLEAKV
# Sequence of Steroid hormone receptor ERR1 (Homo sapiens) (P11474 whole entry, looked up, the tested form may be a part): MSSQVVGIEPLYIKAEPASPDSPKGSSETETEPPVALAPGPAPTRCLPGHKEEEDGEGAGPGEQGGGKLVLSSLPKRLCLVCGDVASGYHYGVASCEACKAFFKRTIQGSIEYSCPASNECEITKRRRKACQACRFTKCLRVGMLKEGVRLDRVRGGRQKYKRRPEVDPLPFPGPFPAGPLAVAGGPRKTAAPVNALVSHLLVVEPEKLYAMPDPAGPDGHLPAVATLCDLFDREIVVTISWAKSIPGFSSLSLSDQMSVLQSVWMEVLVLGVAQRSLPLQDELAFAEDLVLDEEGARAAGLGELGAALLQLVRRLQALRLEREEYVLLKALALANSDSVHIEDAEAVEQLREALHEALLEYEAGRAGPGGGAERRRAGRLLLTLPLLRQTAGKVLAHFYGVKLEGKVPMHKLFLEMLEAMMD
# Sequence of Glucocorticoid receptor (Homo sapiens) (P04150 whole entry, looked up): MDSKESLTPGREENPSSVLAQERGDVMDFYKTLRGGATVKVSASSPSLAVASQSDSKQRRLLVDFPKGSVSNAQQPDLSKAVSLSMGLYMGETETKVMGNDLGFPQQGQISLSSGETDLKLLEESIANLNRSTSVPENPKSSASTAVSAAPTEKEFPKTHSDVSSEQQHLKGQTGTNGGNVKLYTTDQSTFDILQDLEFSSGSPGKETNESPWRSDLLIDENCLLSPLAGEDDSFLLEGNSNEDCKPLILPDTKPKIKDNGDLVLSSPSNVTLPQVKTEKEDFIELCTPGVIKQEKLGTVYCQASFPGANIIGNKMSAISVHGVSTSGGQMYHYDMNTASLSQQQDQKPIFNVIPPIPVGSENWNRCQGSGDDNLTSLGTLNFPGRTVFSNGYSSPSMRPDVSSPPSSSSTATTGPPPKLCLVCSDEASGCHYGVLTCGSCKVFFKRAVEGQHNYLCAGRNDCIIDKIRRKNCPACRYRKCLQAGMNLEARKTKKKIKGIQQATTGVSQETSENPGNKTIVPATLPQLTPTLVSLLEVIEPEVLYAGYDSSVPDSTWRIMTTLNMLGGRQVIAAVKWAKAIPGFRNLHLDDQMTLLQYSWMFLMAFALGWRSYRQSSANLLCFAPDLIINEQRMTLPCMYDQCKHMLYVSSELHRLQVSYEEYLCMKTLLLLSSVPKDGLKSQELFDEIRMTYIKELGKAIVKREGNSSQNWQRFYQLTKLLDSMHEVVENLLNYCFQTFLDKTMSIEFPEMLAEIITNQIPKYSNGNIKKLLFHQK
# Sequence of Hepatocyte nuclear factor 4-alpha (Homo sapiens) (P41235 whole entry, looked up, the tested form may be a part): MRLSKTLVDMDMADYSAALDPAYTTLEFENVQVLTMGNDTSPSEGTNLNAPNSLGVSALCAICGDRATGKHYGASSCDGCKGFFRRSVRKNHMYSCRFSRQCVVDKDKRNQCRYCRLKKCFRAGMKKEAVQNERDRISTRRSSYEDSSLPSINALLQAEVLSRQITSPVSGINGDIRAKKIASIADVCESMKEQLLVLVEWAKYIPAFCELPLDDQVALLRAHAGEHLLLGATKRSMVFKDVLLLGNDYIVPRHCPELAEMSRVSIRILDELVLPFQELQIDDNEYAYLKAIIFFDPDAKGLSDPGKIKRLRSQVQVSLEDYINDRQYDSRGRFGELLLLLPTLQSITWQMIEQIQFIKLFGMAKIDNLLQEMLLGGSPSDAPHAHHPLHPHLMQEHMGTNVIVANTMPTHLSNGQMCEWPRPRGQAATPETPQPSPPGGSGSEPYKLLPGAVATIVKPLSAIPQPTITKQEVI
# Sequence of Bile acid receptor (Homo sapiens) (Q96RI1 whole entry, looked up, the tested form may be a part): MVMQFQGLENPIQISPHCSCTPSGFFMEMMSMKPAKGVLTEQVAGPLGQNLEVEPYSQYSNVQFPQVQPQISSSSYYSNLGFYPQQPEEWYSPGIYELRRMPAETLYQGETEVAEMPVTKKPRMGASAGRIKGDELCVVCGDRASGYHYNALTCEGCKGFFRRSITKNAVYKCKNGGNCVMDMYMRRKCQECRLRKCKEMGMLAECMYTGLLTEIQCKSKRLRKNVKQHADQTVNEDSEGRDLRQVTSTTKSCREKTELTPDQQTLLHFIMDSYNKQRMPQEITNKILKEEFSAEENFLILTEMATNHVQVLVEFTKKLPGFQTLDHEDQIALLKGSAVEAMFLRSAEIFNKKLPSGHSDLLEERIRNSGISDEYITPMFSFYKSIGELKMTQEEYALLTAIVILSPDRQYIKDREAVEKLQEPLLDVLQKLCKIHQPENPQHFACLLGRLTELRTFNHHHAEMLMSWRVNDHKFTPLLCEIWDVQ
# Sequence of X-box-binding protein 1 (Homo sapiens) (P17861 whole entry, looked up): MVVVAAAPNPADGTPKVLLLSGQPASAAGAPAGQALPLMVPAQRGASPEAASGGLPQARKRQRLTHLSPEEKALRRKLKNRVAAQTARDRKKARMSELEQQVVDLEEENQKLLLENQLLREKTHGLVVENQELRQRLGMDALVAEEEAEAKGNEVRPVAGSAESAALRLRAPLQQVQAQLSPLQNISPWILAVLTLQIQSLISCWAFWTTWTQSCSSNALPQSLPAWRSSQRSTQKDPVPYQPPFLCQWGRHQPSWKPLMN
# Sequence of Nuclear receptor subfamily 4 group A member 2 (Homo sapiens) (P43354 whole entry, looked up, the tested form may be a part): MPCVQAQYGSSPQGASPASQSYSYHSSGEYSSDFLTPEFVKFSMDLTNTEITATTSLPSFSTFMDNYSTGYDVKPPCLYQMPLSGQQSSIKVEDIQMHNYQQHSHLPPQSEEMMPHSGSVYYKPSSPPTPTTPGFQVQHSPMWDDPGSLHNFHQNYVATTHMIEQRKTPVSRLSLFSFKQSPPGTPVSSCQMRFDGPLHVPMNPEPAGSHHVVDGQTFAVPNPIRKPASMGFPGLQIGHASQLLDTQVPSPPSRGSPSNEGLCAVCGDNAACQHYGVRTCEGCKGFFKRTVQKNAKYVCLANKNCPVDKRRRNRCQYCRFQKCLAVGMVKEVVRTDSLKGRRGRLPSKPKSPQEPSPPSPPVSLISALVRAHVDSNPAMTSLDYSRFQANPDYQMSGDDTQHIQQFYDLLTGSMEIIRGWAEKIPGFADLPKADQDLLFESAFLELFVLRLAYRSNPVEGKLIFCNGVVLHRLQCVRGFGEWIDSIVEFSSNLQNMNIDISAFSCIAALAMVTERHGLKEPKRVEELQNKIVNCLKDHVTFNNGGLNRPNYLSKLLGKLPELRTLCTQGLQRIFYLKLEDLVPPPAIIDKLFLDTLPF
# Sequence of Nuclear receptor subfamily 1 group I member 3 (Homo sapiens) (Q14994 whole entry, looked up, the tested form may be a part): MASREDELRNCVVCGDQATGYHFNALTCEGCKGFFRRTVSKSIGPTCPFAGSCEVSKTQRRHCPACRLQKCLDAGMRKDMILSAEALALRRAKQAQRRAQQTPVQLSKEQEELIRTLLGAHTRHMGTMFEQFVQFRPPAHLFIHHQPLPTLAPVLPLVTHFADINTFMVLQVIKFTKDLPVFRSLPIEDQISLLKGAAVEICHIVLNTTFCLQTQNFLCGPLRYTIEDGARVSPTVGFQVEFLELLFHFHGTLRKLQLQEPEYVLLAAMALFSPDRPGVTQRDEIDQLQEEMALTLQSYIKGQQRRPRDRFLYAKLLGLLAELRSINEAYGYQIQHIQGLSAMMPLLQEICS
# Sequence of Oxysterols receptor LXR-beta (Homo sapiens) (P55055 whole entry, looked up, the tested form may be a part): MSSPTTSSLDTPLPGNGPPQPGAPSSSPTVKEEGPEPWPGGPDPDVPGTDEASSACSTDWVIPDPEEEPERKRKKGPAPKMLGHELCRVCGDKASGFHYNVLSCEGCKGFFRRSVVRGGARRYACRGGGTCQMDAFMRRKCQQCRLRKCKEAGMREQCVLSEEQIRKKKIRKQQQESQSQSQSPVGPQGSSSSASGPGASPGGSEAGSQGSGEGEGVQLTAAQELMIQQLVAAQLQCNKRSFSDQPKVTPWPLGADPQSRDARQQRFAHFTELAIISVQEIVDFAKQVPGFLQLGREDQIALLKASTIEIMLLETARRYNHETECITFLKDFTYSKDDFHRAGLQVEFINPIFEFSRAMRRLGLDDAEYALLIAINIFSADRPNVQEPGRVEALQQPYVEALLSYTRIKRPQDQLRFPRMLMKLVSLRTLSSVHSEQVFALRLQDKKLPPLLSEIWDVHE
# Sequence of Estrogen receptor (Homo sapiens) (P03372 whole entry, looked up, the tested form may be a part): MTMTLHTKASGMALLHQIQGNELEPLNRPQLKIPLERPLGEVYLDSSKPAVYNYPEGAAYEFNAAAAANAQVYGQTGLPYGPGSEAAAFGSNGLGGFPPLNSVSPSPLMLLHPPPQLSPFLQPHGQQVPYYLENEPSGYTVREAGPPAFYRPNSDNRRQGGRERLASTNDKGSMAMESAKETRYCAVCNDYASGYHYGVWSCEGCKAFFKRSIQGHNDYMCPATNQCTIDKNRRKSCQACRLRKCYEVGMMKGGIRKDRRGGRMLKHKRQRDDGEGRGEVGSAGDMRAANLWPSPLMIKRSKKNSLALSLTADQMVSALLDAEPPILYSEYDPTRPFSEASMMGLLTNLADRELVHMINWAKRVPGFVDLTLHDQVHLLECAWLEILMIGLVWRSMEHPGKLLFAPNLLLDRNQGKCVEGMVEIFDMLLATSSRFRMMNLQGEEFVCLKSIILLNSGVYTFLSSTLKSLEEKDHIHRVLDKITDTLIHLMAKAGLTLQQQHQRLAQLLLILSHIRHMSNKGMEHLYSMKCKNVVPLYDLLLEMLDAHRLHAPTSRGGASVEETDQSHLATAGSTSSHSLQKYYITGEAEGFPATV
smiles,measurement,setting,value
CC(Cl)(Cl)C(=O)O,outcome,[1],inactive
same,outcome,[2],inactive
same,outcome,[3],inactive
same,outcome,[4],inactive
same,outcome,[5],inactive
same,outcome,[6],inactive
same,outcome,[7],inactive
same,outcome,[8],inactive
same,outcome,[9],inactive
Cc1ccc(N)cc1N,outcome,[1],inactive
same,outcome,[2],inactive
same,outcome,[3],inactive
same,outcome,[4],inactive
same,outcome,[10],inactive
same,outcome,[5],inactive
same,outcome,[11],inactive
same,outcome,[12],inactive
same,outcome,[6],inactive
same,outcome,[13],inactive
same,outcome,[7],inactive
same,outcome,[9],inactive
Oc1ccccc1Br,outcome,[1],inactive
same,outcome,[2],inactive
same,outcome,[3],inactive
same,outcome,[4],inactive
same,outcome,[5],inactive
same,outcome,[11],inactive
same,outcome,[6],inactive
same,outcome,[13],inactive
same,outcome,[14],inactive
same,outcome,[7],inactive
CC(C)(C)OOC(C)(C)C,outcome,[1],inactive
same,outcome,[2],inactive
same,outcome,[3],inactive
same,outcome,[5],inactive
same,outcome,[15],inactive
same,outcome,[11],inactive
same,outcome,[6],inactive
same,outcome,[13],inactive
same,outcome,[16],inactive
same,outcome,[7],inactive
same,outcome,[9],inactive
CCOC(=O)c1ccccc1C(=O)OCC,outcome,[1],inactive
same,outcome,[2],inactive
same,outcome,[3],inactive
same,outcome,[4],inactive
same,outcome,[10],inactive
same,outcome,[17],inactive
same,outcome,[5],inactive
same,outcome,[11],inactive
same,outcome,[12],inactive
same,outcome,[6],inactive
same,outcome,[18],inactive
same,outcome,[14],inactive
same,outcome,[7],inactive
same,outcome,[9],inactive
CCCCc1ccc(O)cc1,outcome,[1],inactive
same,outcome,[2],inactive
same,outcome,[3],inactive
same,outcome,[19],inactive
same,outcome,[5],inactive
same,outcome,[15],inactive
same,outcome,[11],inactive
same,outcome,[6],inactive
same,outcome,[13],inactive
same,outcome,[7],inactive
same,outcome,[8],inactive
same,outcome,[9],inactive
CCOP(=S)(OCC)SCSCC,outcome,[1],inactive
same,outcome,[2],inactive
same,outcome,[3],inactive
same,AC50,[4],35.4 µM (active)
same,outcome,[5],inactive
same,outcome,[6],inactive
same,outcome,[13],inactive
same,outcome,[7],inactive
same,outcome,[9],inactive
Cc1ccc(C(=O)Cl)cc1,outcome,[1],inactive
same,outcome,[2],inactive
same,outcome,[3],inactive
same,outcome,[4],inactive
same,outcome,[17],inactive
same,outcome,[5],inactive
same,outcome,[15],inactive
same,outcome,[11],inactive
same,outcome,[12],inactive
same,outcome,[6],inactive
same,outcome,[14],inactive
same,outcome,[7],inactive
same,outcome,[8],inactive
O=C(O)C=CC(F)(C(F)(F)F)C(F)(F)F,outcome,[1],inactive
same,outcome,[2],inactive
same,outcome,[3],inactive
same,outcome,[4],inactive
same,outcome,[17],inactive
same,outcome,[5],inactive
same,outcome,[20],inactive
same,outcome,[6],inactive
same,outcome,[18],inactive
same,outcome,[14],inactive
same,outcome,[7],inactive
same,outcome,[8],inactive
Cc1ccc2c(c1N)C(=O)c1ccccc1C2=O,outcome,[1],inactive
same,outcome,[2],inactive
same,outcome,[3],inactive
same,outcome,[19],inactive
same,outcome,[17],inactive
same,outcome,[5],inactive
same,outcome,[15],inactive
same,outcome,[12],inactive
same,outcome,[6],inactive
same,outcome,[13],inactive
same,outcome,[8],inactive
same,outcome,[9],inactive
